Results reported in PubChem BioAssay (Tox21).
Where “and” joins values, the source holds several entries; their conditions need not be identical. Equal entries are not always repeated. A structure can be active in one record and inactive in another. Calls of active or inactive are those of the source. Where a call stands in place of a potency, no number is given. Unless noted, calls come from the whole dose curve; as a rule, active = well fitted curve in the direction sought with a large enough effect in the repeat runs; inconclusive = weak or mixed curves; inactive = no such curve, though single readings can be large; an effect the other way counts as inactive or inconclusive.

How the values were obtained:
[1] = qHTS assay to identify small molecule antagonists of the glucocorticoid receptor (GR) signaling pathway - cell viability counter screen (AID 720693); note: nearly all actives have a fitted effect of over 55% in size; note: potency is the fitted concentration of half-maximal effect
[2] = qHTS assay for identifying genotoxic compounds that show differential cytotoxicity against isogenic chicken DT40 cell lines with known DNA damage response pathways - wild type cell line (AID 743012); note: nearly all actives have a fitted effect of over 60% in size; note: potency is the fitted concentration of half-maximal effect
How it was run: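 Parental DNA repair-proficient DT40 cells, 300 per well, were pre-incubated ~0.5 h at 37 C/5% CO2, pin-dosed with compounds in DMSO, then incubated 40 h. Viability was read as CellTiter-Glo luminescence after 30 min at room temperature.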

[3] = qHTS assay for identifying genotoxic compounds that show differential cytotoxicity against isogenic chicken DT40 cell lines with known DNA damage response pathways - Rev3 mutant cell line (AID 743014); note: nearly all actives have a fitted effect of over 55% in size; note: potency is the fitted concentration of half-maximal effect
[4] = qHTS assay to identify small molecule antagonists of the androgen receptor (AR) signaling pathway - cell viability counter screen (AID 743033; note: nearly all actives have a fitted effect of over 45% in size; note: potency is the fitted concentration of half-maximal effect)
[5] = molecular target: Androgen receptor (Homo sapiens) (UniProt P10275); assay: qHTS assay to identify small molecule agonists of the androgen receptor (AR) signaling pathway using the MDA cell line (AID 743040; note: nearly all actives have a fitted effect of over 20% in size)
Chain of Androgen receptor (Homo sapiens) (P10275 whole entry, looked up): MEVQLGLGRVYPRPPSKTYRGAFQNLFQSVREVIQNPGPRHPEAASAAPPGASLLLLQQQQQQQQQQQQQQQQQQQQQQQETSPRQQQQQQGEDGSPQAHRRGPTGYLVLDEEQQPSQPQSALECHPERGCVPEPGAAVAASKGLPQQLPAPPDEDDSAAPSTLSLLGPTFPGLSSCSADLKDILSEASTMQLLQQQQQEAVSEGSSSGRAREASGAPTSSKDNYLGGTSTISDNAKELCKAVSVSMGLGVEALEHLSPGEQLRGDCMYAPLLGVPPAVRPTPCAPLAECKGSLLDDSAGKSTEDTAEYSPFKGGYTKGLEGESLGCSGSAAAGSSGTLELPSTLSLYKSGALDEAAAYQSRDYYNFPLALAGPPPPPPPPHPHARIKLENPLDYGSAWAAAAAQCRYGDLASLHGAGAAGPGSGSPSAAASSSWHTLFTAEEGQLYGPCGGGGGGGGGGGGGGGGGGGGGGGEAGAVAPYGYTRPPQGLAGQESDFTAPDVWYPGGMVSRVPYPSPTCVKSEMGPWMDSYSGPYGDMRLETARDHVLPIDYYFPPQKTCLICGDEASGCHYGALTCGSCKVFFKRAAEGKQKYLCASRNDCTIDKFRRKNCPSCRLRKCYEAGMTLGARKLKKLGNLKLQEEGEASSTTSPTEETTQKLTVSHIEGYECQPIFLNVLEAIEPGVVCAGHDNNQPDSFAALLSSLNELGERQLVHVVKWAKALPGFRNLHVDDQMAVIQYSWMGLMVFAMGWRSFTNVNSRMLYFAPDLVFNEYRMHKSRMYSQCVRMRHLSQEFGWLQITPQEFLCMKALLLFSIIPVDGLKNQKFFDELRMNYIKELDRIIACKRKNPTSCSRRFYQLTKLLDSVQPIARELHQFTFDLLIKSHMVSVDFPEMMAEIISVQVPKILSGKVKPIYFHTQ
How it was run: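 Luminescence from ONE-Glo, read after 30 min at room temperature, reflects MMTV-driven luciferase in MDA-kb2 cells (AR- and GR-responsive). Treatment lasted 16 h at 37C, 0% CO2.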

[6] = qHTS assay to identify small molecule antagonists of the androgen receptor (AR) signaling pathway using the MDA cell line - cell viability counter screen (AID 743041; note: nearly all actives have a fitted effect of over 45% in size; note: potency is the fitted concentration of half-maximal effect)
How it was run: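 Viability counter screen run alongside the AR antagonist reporter: cells seeded 5 h before compound, R1881 added, 16 h incubation at 37C without CO2, fluorescent CellTiter-Fluor signal quantified.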

[7] = qHTS assay to identify small molecule antagonists of the thyroid receptor (TR) signaling pathway (AID 743065); note: nearly all actives have a fitted effect of over 55% in size; note: potency is the fitted concentration of half-maximal effect
How it was run: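 GH3.TRE-Luc rat pituitary cells carrying two TR response elements driving luciferase were plated for 4 h, given compound plus 1 nM T3 (final), and incubated 23.5 h at 37 C. ONE-Glo luminescence measured reporter inhibition; CellTiter-Fluor fluorescence tracked cytotoxicity.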

[8] = test system: thyroid hormone receptor (rat, GH3 cells); assay: qHTS assay to identify small molecule agonists of the thyroid receptor (TR) signaling pathway (AID 743066; calls by dose curve)
[9] = qHTS assay to identify small molecule antagonists of the thyroid receptor (TR) signaling pathway - cell viability counter screen (AID 743064); note: nearly all actives have a fitted effect of over 50% in size; note: potency is the fitted concentration of half-maximal effect
How it was run: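 Same-well viability check: GH3.TRE-Luc cells stimulated with 1 nM T3 alongside test compound for 23.5 h, followed by CellTiter-Fluor fluorescence.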

[10] = qHTS assay to identify small molecule antagonists of the estrogen receptor alpha (ER-alpha) signaling pathway - cell viability counter screen (AID 743074; calls by dose curve;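 note: HEK293 cells carrying ER-alpha-UAS-bla reporter stimulated with 17beta-estradiol; nearly all actives have a fitted effect of over 45% in size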)
[11] = qHTS assay to identify small molecule antagonists of the estrogen receptor alpha (ER-alpha) signaling pathway using the BG1 cell line - cell viability counter screen (AID 743081);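 note: compound given together with 17beta-estradiol as the ER stimulus; nearly all actives have a fitted effect of over 45% in size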; note: potency is the fitted concentration of half-maximal effect
Aromatase (Homo sapiens) = Aromatase (Homo sapiens) (UniProt P11511); assay: qHTS assay to identify aromatase inhibitors (AID 743083); note: nearly all actives have a fitted effect of over 55% in size; note: potency is the fitted concentration of half-maximal effect
Chain of Aromatase (Homo sapiens) (P11511 whole entry, looked up): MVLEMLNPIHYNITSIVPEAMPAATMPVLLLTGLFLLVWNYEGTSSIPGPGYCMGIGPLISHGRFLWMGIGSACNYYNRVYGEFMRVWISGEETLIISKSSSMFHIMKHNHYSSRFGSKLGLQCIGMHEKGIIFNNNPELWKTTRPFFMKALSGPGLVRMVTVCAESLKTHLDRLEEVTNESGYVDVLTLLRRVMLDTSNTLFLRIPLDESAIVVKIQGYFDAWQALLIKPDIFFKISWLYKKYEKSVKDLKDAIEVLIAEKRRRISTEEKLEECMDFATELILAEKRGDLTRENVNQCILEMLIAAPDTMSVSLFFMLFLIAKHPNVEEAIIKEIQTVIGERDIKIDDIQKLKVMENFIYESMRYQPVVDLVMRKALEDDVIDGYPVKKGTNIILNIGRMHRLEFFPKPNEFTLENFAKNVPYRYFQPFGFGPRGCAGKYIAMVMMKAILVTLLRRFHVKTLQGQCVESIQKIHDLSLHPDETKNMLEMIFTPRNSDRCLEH

[12] = qHTS assay for identifying genotoxic compounds that show differential cytotoxicity against isogenic chicken DT40 cell lines with known DNA damage response pathways - Rad54/Ku70 mutant cell line (AID 743015); note: nearly all actives have a fitted effect of over 60% in size; note: potency is the fitted concentration of half-maximal effect
[13] = molecular target: Estrogen receptor (Homo sapiens) (UniProt P03372); assay: qHTS assay to identify small molecule agonists of the estrogen receptor alpha (ER-alpha) signaling pathway (AID 743075; calls by dose curve;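 note: HEK293 GripTite cells with ER-alpha and UAS-driven beta-lactamase reporter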; note: potency is the fitted concentration of half-maximal effect)
Chain of Estrogen receptor (Homo sapiens) (P03372 whole entry, looked up): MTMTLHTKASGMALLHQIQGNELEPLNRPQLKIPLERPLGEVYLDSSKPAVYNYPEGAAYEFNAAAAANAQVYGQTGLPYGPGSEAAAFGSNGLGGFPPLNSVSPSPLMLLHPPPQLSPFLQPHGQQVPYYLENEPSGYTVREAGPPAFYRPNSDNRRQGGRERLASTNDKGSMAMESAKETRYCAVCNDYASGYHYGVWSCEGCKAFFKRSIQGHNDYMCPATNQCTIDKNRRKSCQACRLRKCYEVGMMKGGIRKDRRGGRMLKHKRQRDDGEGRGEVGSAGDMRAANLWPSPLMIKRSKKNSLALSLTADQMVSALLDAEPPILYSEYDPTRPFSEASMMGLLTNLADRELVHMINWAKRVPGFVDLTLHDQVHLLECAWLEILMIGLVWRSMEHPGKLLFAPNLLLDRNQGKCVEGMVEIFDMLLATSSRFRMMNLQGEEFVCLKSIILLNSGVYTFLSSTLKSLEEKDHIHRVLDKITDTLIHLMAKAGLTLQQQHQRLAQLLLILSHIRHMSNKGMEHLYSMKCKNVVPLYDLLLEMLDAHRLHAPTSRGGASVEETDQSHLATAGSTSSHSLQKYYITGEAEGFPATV

[14] = molecular target: Estrogen receptor (Homo sapiens) (UniProt P03372); assay: qHTS assay to identify small molecule agonists of the estrogen receptor alpha (ER-alpha) signaling pathway using the BG1 cell line (AID 743079); note: nearly all actives have a fitted effect of over 20% in size; note: potency is the fitted concentration of half-maximal effect
[15] = qHTS assay to identify small molecule antagonists of the estrogen receptor alpha (ER-alpha) signaling pathway using the BG1 cell line (AID 743080; calls by dose curve;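 note: BG1 cells stimulated with 17beta-estradiol alongside compound; nearly all actives have a fitted effect of over 25% in size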; note: potency is the fitted concentration of half-maximal effect)
How it was run: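 BG1-Luc-4E2 cells (endogenous full-length ER-alpha, 4xERE luciferase) hormone-starved 5 days in charcoal-stripped FBS, plated 4,000/well for 24 h, then compound plus 17beta-estradiol for 21.5 h at 37 C; ONE-Glo luminescence read.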

[16] = molecular target: Estrogen receptor (Homo sapiens) (UniProt P03372); assay: qHTS assay to identify small molecule antagonists of the estrogen receptor alpha (ER-alpha) signaling pathway (AID 743069; active = well fitted curve in the direction sought with a large enough effect in the signal ratio in the repeat runs, not every such curve was filed as active; inconclusive = weak or mixed curves, or effect the other way; inactive = no such curve, though single readings can be large or run the other way; the % refers to the signal ratio; note: potency is the fitted concentration of half-maximal effect)
How it was run: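 Estradiol-stimulated ER-alpha-UAS-bla HEK293 cells, 18 hr compound exposure at 37C. LiveBLAzer B/G substrate, 2 hr RT, fluorescence read.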

[17] = molecular target: Androgen receptor (Homo sapiens) (UniProt P10275); assay: qHTS assay to identify small molecule agonists of the androgen receptor (AR) signaling pathway (AID 743036; active = well fitted activation curve with a large enough effect in the signal ratio in the repeat runs, with a control signal flat, not every such curve was filed as active; inconclusive = weak or mixed curves, or effect the other way; inactive = no such curve, though single readings can be large or run the other way; the % refers to the signal ratio)
How it was run: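 Agonist activity was scored by beta-lactamase reporter fluorescence in stably transfected HEK293 cells exposed to compounds for 16 h at 37C and 5% CO2. Substrate loading took 2 h at room temperature.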

[18] = molecular target: Androgen receptor (Homo sapiens) (UniProt P10275); assay: qHTS assay to identify small molecule antagonists of the androgen receptor (AR) signaling pathway using the MDA cell line (AID 743042; note: nearly all actives have a fitted effect of over 55% in size)
How it was run: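 MDA-kb2 cells (human breast carcinoma, stably carrying an MMTV-luciferase reporter responsive to AR and GR) were plated at 3,000 cells/well and preincubated 5 hr at 37C, then given compound plus R1881 agonist for 16 h. ONE-Glo luminescence was read.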

O=[N+]([O-])c1cc([N+](=O)[O-])c2ccccc2c1
Potency [1]: inactive | Potency [2]: 6.11 µM (active) | Potency [3]: 13.7 µM (active) | Potency [4]: inactive | Potency [5]: inactive | Potency [6]: inactive | Potency [7]: inactive | outcome [8]: inactive

CN(C)C(=S)S
Potency [1]: inactive | Potency [2]: 1.36 µM (active) and 1.37 µM (active) | Potency [3]: 1.21 µM (active) and 1.72 µM (active) | Potency [4]: 15.8 µM (active) and 1.54 µM (active) and 9.77 µM (active) | Potency [9]: inactive and 27.1 µM (active) and 2.73 µM (active) | Potency [10]: inactive | Potency [11]: inactive | Potency (Aromatase (Homo sapiens)): 8.81 µM (active) and 607 nM (active) and 1.72 µM (active)

COc1ccc(OC)c(CC(C)N)c1 (stereo not given)
Potency [1]: inactive | Potency [2]: inactive | Potency [3]: inactive | Potency [12]: inactive | Potency [4]: inactive | Potency [6]: inactive | Potency [9]: inactive | Potency [13]: inactive | Potency [14]: inactive | Potency [15]: inactive | Potency [11]: inactive | Potency (Aromatase (Homo sapiens)): inactive

CC1(C)[C@H](C(=O)O[C@H](C#N)c2cccc(Oc3ccccc3)c2)[C@@H]1/C=C(\Cl)C(F)(F)F
Potency [1]: inactive | Potency [2]: 50.5 µM (active) | Potency [3]: 50.5 µM (active) | Potency [12]: 40.1 µM (active) | Potency [6]: inactive | Potency [9]: inactive | outcome [8]: inactive | Potency [10]: inactive | Potency [11]: inactive | Potency (Aromatase (Homo sapiens)): inactive

CC(C)(C)c1ccc(CSc2cnn(C(C)(C)C)c(=O)c2Cl)cc1
Potency [1]: inactive | Potency [2]: 0.0097 µM (active) | Potency [3]: 0.0193 µM (active) | Potency [6]: 0.0306 µM (active) | Potency [9]: 54.5 µM (active) | Potency [15]: 0.0109 µM (active) | Potency [11]: 27.3 µM (active) | Potency (Aromatase (Homo sapiens)): 61.1 µM (active)

COc1cc(N)c(Cl)cc1C(=O)NC1CN2CCC1CC2 (stereo not given)
Potency [1]: inactive | Potency [2]: inactive | Potency [3]: inactive | Potency [4]: inactive | Potency [6]: inactive | Potency [9]: inactive | outcome [8]: inactive | Potency [10]: inactive | Potency [11]: inactive | Potency (Aromatase (Homo sapiens)): inactive

CC(=O)c1cc(C(C)(C)C)cc2c1CCC2(C)C
Potency [1]: inactive | Potency [2]: inactive | Potency [3]: inactive | Potency [4]: inactive | Potency [6]: inactive | Potency [9]: 43.3 µM (active) | Potency [7]: 48.6 µM (active) | outcome [8]: inactive | Potency [13]: inactive | Potency [14]: inactive | Potency [11]: inactive | Potency (Aromatase (Homo sapiens)): 68.6 µM (active)

ClCc1ccc(Cl)cc1Cl
Potency [1]: inactive | Potency [2]: inactive | Potency [3]: inactive | Potency [4]: inactive | Potency [6]: inactive | Potency [9]: inactive | Potency [7]: inactive | outcome [8]: inactive | Potency [16]: inactive | Potency [10]: inactive | Potency [13]: inactive | Potency [14]: inactive | Potency [15]: inactive | Potency [11]: inactive | Potency (Aromatase (Homo sapiens)): inactive

CC(=O)O[C@H]1CC[C@@]2(C)C(=CC[C@@H]3[C@@H]2CC[C@]2(C)C(=O)CC[C@@H]32)C1
Potency [1]: inactive | Potency [2]: inactive | Potency [3]: inactive | Potency [4]: inactive | Potency [17]: inactive | Potency [5]: inactive | Potency [6]: inactive | Potency [18]: inactive | Potency [9]: inactive | Potency [7]: inactive | outcome [8]: inactive | Potency [10]: inactive | Potency [13]: 811 nM [inconclusive] (active) and 490 nM [inconclusive] (active) | Potency [14]: 320 nM (active) and 86.3 nM (active) | Potency [15]: inactive | Potency [11]: inactive | Potency (Aromatase (Homo sapiens)): inactive

CC(C)OC(=O)C(O)(c1ccc(Cl)cc1)c1ccc(Cl)cc1
Potency [1]: inactive | Potency [2]: 8.63 µM (active) | Potency [3]: 6.86 µM (active) | Potency [12]: 7.7 µM (active) | Potency [9]: 61.1 µM (active) | Potency [7]: 61.1 µM (active) | outcome [8]: inactive | Potency [16]: 38.9 µM [inhibitor] (active) | Potency [10]: inactive | Potency [13]: inactive | Potency [14]: inactive | Potency [15]: inactive | Potency [11]: inactive

c1ccc2cc3c(cc2c1)-c1cccc2cccc-3c12
Potency [1]: inactive | Potency [2]: inactive | Potency [3]: inactive | Potency [4]: inactive | Potency [5]: inactive | Potency [6]: inactive | Potency [7]: inactive | outcome [8]: inactive | Potency [10]: inactive | Potency [14]: inactive | Potency [15]: 0.269 µM (active) | Potency (Aromatase (Homo sapiens)): inactive

Fc1ccc(Oc2ccnc3cc(Cl)cc(Cl)c23)cc1
Potency [1]: inactive | Potency [2]: 61.1 µM (active) | Potency [3]: 68.6 µM (active) | Potency [12]: 61.1 µM (active) | Potency [4]: inactive | Potency [7]: 68.6 µM (active) | Potency [10]: inactive | Potency [13]: inactive | Potency [14]: inactive | Potency [11]: inactive | Potency (Aromatase (Homo sapiens)): inactive

CC1(c2ccc(Oc3ccccc3)cc2)OC(=O)N(Nc2ccccc2)C1=O (stereo not given)
Potency [1]: 22 µM (active) | Potency [2]: 1.09 µM (active) | Potency [3]: 0.869 µM (active) | Potency [4]: 24.7 µM (active) | Potency [6]: 27.5 µM (active) | Potency [7]: 1.94 µM (active) | Potency [16]: 17.5 µM [inconclusive] (active) | Potency [10]: inactive | Potency [15]: 21.8 µM (active) | Potency (Aromatase (Homo sapiens)): 61.5 µM (active)

O=[N+]([O-])c1ccc2ccc3cccc4ccc1c2c34
Potency [1]: inactive | Potency [2]: inactive | Potency [3]: inactive | Potency [4]: inactive | Potency [5]: inactive | Potency [6]: inactive | Potency [18]: inactive | Potency [9]: inactive | outcome [8]: inactive | Potency [10]: inactive | Potency [13]: 2.75 µM [fluorescent] (active) | Potency [14]: inactive | Potency (Aromatase (Homo sapiens)): inactive

c1ccc2c(c1)OCC(C1=NCCN1)O2 (stereo not given)
Potency [1]: inactive | Potency [2]: 5.31 µM (active) | Potency [3]: 7.5 µM (active) | Potency [12]: 8.41 µM (active) | Potency [4]: inactive | Potency [9]: 7.5 µM (active) | Potency [7]: 7.5 µM (active) | Potency [10]: inactive | Potency [13]: inactive | Potency [15]: inactive | Potency [11]: inactive | Potency (Aromatase (Homo sapiens)): 26.6 µM (active)

CC(Cc1ccc(C(C)(C)C)cc1)CN1C[C@@H](C)O[C@@H](C)C1 (stereo not given in full)
Potency [1]: inactive | Potency [2]: 9.69 µM (active) | Potency [3]: 5.45 µM (active) | Potency [12]: 4.86 µM (active) | Potency [6]: inactive | Potency [9]: inactive | outcome [8]: inactive | Potency [10]: inactive | Potency [11]: inactive
